Screening data as filed in PubChem BioAssay.
Shown are actives, neighbours in structure and some others; about 6.6% of the full set was active somewhere.
Bead autofluor – counter-screen for toxin protease inhibitors: compound fluorescence; fluorescence intensity (concentration not given with the values); compound autofluorescence counterscreen, microsphere flow cytometry; hits give high values; 360,000 tested, 3.1% active; in the data active = fluorescence intensity above about 16000; inconclusive = no clear call, values can overlap the other calls
BoNT-F LC inh – blocks Botulinum neurotoxin F light chain protease. Multiplex microsphere protease cleavage assay, flow cytometry. inhibition, % at 10 µM. 360,000 tested, 0.22% active; in the data active = inhibition above about 35%, passing the limit was not always enough; inconclusive = no clear call, values can overlap the other calls; also: plate controls were buffer without enzyme for full effect and enzyme alone for no effect
Anthrax LF prot – inhibitors of Bacillus anthracis lethal factor protease | multiplex microsphere protease cleavage assay, LF | inhibition, % at 10 µM | 360,000 tested, 0.12% active | AID 588501; also: plate controls were buffer without enzyme for full effect and enzyme alone for no effect
GDH-TPI counter – counter-screen for M. tuberculosis FBA inhibitors: GDH-TPI coupled enzymes | GDH-TPI coupled enzyme counterscreen, NADH absorbance | inhibition, % at 4.8 µM | 360,000 tested, 1.2% active | AID 588335; in the data active = inhibition above about 30%;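 also: 0% = DMSO wells and 100% = wells lacking the enzyme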
BoNT A protease – inhibitors of Botulinum neurotoxin A light chain protease | multiplex microsphere protease substrate cleavage, flow cytometry | inhibition, % at 10 µM | 360,000 tested, 0.17% active; also: plate controls were buffer without enzyme for full effect and enzyme alone for no effect
FBA Mtb inh – Mtb fructose-bisphosphate aldolase inhibition; purified M. tuberculosis FBA, fluorescence read-out; P9WQA3; inhibition, % at 1 µM; 360,000 tested, 2.3% active; in the data active = inhibition above about 27%;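 also: 0% = vehicle and 100% = reference inhibitor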
Target sequence (P9WQA3 whole entry, looked up): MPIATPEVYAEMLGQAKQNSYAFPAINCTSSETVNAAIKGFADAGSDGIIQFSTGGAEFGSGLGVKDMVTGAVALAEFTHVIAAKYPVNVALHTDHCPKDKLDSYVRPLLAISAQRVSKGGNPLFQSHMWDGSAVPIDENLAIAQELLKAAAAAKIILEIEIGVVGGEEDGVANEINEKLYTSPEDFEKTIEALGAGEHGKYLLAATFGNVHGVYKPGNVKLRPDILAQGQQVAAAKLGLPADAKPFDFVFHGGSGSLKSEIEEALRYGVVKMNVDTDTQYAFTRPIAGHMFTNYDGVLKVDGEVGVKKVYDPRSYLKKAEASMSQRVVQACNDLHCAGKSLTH
* = called active by the depositor; ? = inconclusive; nt = no result shown; + = active, no number. Rule as the data show it, unless noted: active = inhibition above about 30%; inconclusive = no clear call, values can overlap the other calls; inactive = below that.

SMILES	Bead autofluor	BoNT-F LC inh	Anthrax LF prot	GDH-TPI counter	BoNT A protease	FBA Mtb inh
COc1ccc(C2CC(C(F)(F)F)n3nc(C(N)=O)c(Cl)c3N2)cc1OC (configuration not stated)	20210*	1	-6	-15	-2	-1
Cc1cc(=O)oc(C)c1C(=O)NCc1c(F)cc(F)cc1F	11214	-1	-3	36*	0	-1
CCCc1nc2oc3c(=O)[nH]cnc3c2c2c1CCCC2	2650	-6	1	6	1	9
Cc1ccc2nc(N3CCN(c4ccccc4F)CC3)c(C=O)c(=O)n2c1	2393	-2	0	9	-1	-1
Oc1cc(O)c2c(c1)O[C@H](c1ccc(O)c(O)c1)[C@@H](O)C2	5905	-21	-7	1	-1	6
COc1ccc(Br)c(Cn2c(C)c(C(=O)NCc3cccc([N+](=O)[O-])c3)sc2=O)c1	5316	-4	-7	0	0	1
Cc1ccc(-n2c(N)c(C(N)=O)sc2=S)c(C)c1	18506*	1	0	23	3	0
CNc1oc(-c2cccs2)nc1C#N	2164	-10	1	23	0	+
COc1ccc(NC(=O)CSc2ncn(-c3ccccc3)n2)cc1Cl	19084*	5	-14	-4	5	-2
CCCNC(=O)c1cc(C2CCCN(C(=O)c3ccc(NC(C)=O)cc3)C2)on1 (configuration not stated)	3375	-4	-2	5	0	2
COc1ccc(CNC(=O)CSc2nnc(C)s2)cc1	19126*	3	0	-2	?	1
COc1cc(C2NC(=O)NC(c3ccccc3)=C2C(C)=O)ccc1OCC#N (configuration not stated)	23457*	-1	-2	7	1	2
CCc1cc(=O)oc2cc(OC(C)C(=O)NCC(O)c3ccccc3)c(Cl)cc12 (configuration not stated)	6248	-7	-3	5	-2	7
CCCCN(Cc1ccco1)C(=O)C1CCCN(c2ncnc3c2nc2n3CCCCC2)C1 (configuration not stated)	5021	1	-3	1	2	0
Cc1cccc(-c2nnc3n2N=C(c2ccccc2)CS3)c1	20710*	-2	0	3	?	-1
CC(=O)c1sc(=S)n(-c2ccccc2)c1C	nt	nt	nt	68*	nt	2
Cc1c(N=Cc2ccc(-c3ccc(Cl)cc3)o2)c(=O)n(-c2ccccc2)n1C	2587	-12	-5	3	-1	1
CC(C)n1c(=O)c2ccccc2n1Cc1cn(Cc2ccccc2)nn1	4226	-5	-10	nt	0	115*
CC(C)c1cc(C(=O)Nc2cccc(Cl)c2)no1	18450*	14	-12	1	14	2
O=C(c1ccccc1)N1CCn2c(nc3ccccc32)C1	19484*	4	1	-14	?	-5
CCOC(=O)N1CCN(C(=O)CSCC(=O)Nc2nc(-c3ccc(Cl)s3)cs2)CC1	22328*	-1	0	-1	1	0
CCCCNC(=O)N(O)C1N(/N=C/c2ccco2)C(=S)SC1(C)C (configuration not stated)	3382	-8	-11	44*	0	-2
CC1CC(C)(C)N2C(=O)C3(Nc4ccccc4S3)c3cccc1c32 (configuration not stated)	22846*	-2	-3	-2	?	0
COC(=O)NC1CCS(=O)(=O)C1 (configuration not stated)	17672*	-7	-4	0	?	2
CCOc1nc(-c2ccc(OC)cc2)ccc1-c1noc(-c2ccncc2)n1	23147*	0	-2	0	?	0
SMILES	Bead autofluor	BoNT-F LC inh	Anthrax LF prot	GDH-TPI counter	BoNT A protease	FBA Mtb inh
Cn1c(O)c(C=NC2CCCCC2)c(=O)[nH]c1=S	2272	0	-1	5	0	2
Cc1ccc2cccc(OC(=O)N3CCCC3)c2n1	22325*	-10	2	-12	-9	0
O=C(NCCCn1ccnc1)C(=O)c1c[nH]c2ccccc12	3636	-8	-7	12	1	1
Cc1ccc(NC(=O)c2noc3c2CCCCC3)cc1	22657*	-1	0	-4	1	4
COc1cccc(C(NC(C)=O)c2nc(-c3ccncc3)cs2)c1 (configuration not stated)	3660	-3	0	13	0	2
CCCCN(C)C(=O)c1[nH]c(C(F)(F)F)nc1-c1ccccc1	5951	-3	-5	nt	0	1
O=C(Nc1cccc(C(=O)N2CCCCC2)c1)C1CCCCC1	3501	1	-6	-8	0	-2
CC1CCCN(c2c([N+](=O)[O-])c(=O)oc3ccccc23)C1 (configuration not stated)	23803*	1	-2	9	?	-1
CCc1ccc(-c2nc(NC(=S)NC(=O)c3cccs3)sc2C)cc1	23514*	-1	0	2	-1	2
O=C(C1=NOC2(C1)C(=O)Nc1ccccc12)N1CCCCC1 (configuration not stated)	5126	-2	-6	nt	0	nt
OCCCNc1ncnc2c1ncn2[C@H]1CN(Cc2ccc(Cl)cc2)C[C@@H](CO)O1	2984	24	1	13	2	2
CC(C)C(c1nnnn1C1CCCCC1)N1CCCc2ccccc21 (configuration not stated)	3352	-4	0	-2	0	1
O=C(CSc1nc2ccccc2n1CCc1ccccc1)c1ccc(O)c(O)c1	3822	-3	-7	-4	0	3
C/C(=N\NC(=O)C1=NNC(=O)C1C)c1cccs1 (configuration not stated)	4283	2	-4	16	1	6
Cc1ncc([N+](=O)[O-])n1CC(C)O (configuration not stated)	5250	-8	-4	17	0	-3
Cc1noc2c1C(c1ccc(N(C)C)cc1)C1=C(CC(C)(C)CC1=O)N2 (configuration not stated)	9532	-6	-6	-5	0	0
CCOC(=O)c1ccc(NC(=O)Nc2ccc(S(N)(=O)=O)cc2)cc1	24361*	-8	0	0	-5	-2
COC(=O)Cc1ccc(NC(=O)c2ccc(C)c(C)c2)cc1	24555*	0	-1	-13	-2	-2
CS(=O)(=O)Nc1nc2n(n1)C(c1ccccc1)C=C(c1ccc(Br)cc1)N2 (configuration not stated)	2824	2	3	5	1	34*
CCn1ncc(C2=NOC(C(=O)NCc3ccc(Cl)cc3)C2)c1C (configuration not stated)	21413*	3	3	5	2	6
O=C1C(Br)=Cc2cccc3cccc1c23	2984	12	30*	9	59*	-2
COc1ccc(C2=Nn3c(nnc3-c3ccco3)SC2)cc1	17209*	-9	-5	28	-3	0
COc1ccc(-c2cc(=O)oc3cc(OCC(=O)NCC4CCC(C(=O)O)CC4)ccc23)cc1 (configuration not stated)	5180	-4	0	33*	0	6
COc1ccc(C(C)NC(=O)Nc2ccc(C(C)=O)cc2)cc1OC (configuration not stated)	5788	-2	0	1	-1	4
CCCCCCNC(=O)Cc1nc2nc(C)cc(C)n2n1	20841*	4	-6	5	3	0
